# According to PubChem BioAssay AID1508600 (Functional Genomics Laboratory (NCATS/FGL), 2020):
# About 3,700 (7%) of roughly 53,000 sequences were called active.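 Rule for the calls: active = gene knockdowns whose robust z-score for IL-1 alpha signal is at least 2 or at most -2, so actives lie on both sides; inactive = the rest.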 The sample as a whole holds a higher share of actives than the screen did.
# Test: Components of the Cytosolic LPS Sensing Pathway: Gene Identification via Genome-wide siRNA Screen
# Settings: RAW264.7 macrophages, IL-1a HTRF, actives lie on both sides, screened at 100 nM (by protocol), cells primed 5 h with Pam3CSK4 first
# Text: Non-canonical inflammasome activation by cytosolic LPS is a critical component of the host response to Gram-negative bacterial infection, however we lack a comprehensive understanding of the cellular processes that control this pathway. Here we describe a genome-wide siRNA screen to identify genes regulating the mouse macrophage IL-1 alpha response to cytosolic LPS.
# RAW264.7 cells were maintained in complete DMEM media, comprising DMEM with 4.5 g/L glucose, 10% FBS (Gemini Bio-Products, West Sacramento, CA), 2 mM Glutamine (Lonza) and 20 mM HEPES (Lonza), hereafter complete DMEM.
# The RNAi screen was conducted in 384-well format using the Ambion Silencer Mouse Genome siRNA Library (#4391425), which consists of three unique, nonoverlapping, nonpooled siRNAs for each of 17,000 gene targets. siRNA reagents ([…]) were stamped into 384-well white flat-bottom microplates (Corning, 3570) using a Velocity11 VPrep liquid handling system (Agilent) integrated into a BioCel robotic platform (Agilent) in columns 1-22, leaving columns 23-24 empty for negative (Ambion, Negative control #1) and positive (mouse Casp4) controls, respectively. The median value of each plate's negative control column was used to normalize sample wells, and the positive control was used to assess transfection efficiency and assay performance.
# Lipofectamine RNAiMAX Transfection Reagent ([…]; Invitrogen) was added in […] serum-free, antibiotic-free media to plate wells using a Thermo Scientific Matrix WellMate and Microplate Stacker. Plates were incubated for 45 min at room temperature to allow for the sufficient formation of siRNA-lipid complexes. Cells were seeded at a density of 1x10^4 cells per well in 20 microL media containing 20% (vol/vol) FBS without antibiotics. The final concentration of siRNA in each well was 100 nM. Cells were cultured for 48h at 37 degrees C in 5% CO2 before addition of […] of TLR ligand Pam3CSK4 for 5 hours. The medium was then removed, replaced with […] growth media and cell were transfected with […] of LipidA and TransIT-TKO (Mirus) for 24 hour. At the end of the LipidA treatment, […] of supernatant was transferred to a 384 Greiner Bio-one non-binding low volume plate and […] of IL-1a HTRF reagent (Cisbio, 62MIL1APEH) was added and incubated at room temperature overnight. The plates were read on an EnVision plate reader (PerkinElmer). Cell viability was measured by adding 20ul Cell Titer Glo to the original plate and running a luminescence read on the EnVision. The quantified IL-1a signal for each siRNA gene-targeted well was divided by the median of the negative control wells and multiplied by 100 to achieve a negative control normalized value for each well/siRNA. This normalized value was then used to generate a robust z-score by first taking the log of each value and then by subtracting the median and dividing by the […].
row,Sequence,z-score
1,CCCUAUGCAAUAUAUAGACTT against Tmsb15l,0.174 (inactive)
2,GGUUCUUUCGACUUCCUGCTT against Ccbe1,-0.166 (inactive)
3,GGACAAUGUGAUGAAGAUUTT against Fgfr3,-0.843 (inactive)
4,GGUGGAGUUUCUCAAAAGCTT against Kcnc3,0.0264 (inactive)
5,GCCGUUUUAUUCACGUGAATT against Erp27,-1.36 (inactive)
6,GGAAGAAAUGCAUAAUGCATT against Mesd,0.236 (inactive)
7,GCAGAAUGAGUUCAGACGATT against Mgmt,0.36 (inactive)
8,GGGAAACAGAAGUAUCUAUTT against Ar,-0.708 (inactive)
9,GGCGGUGAUCCAGGGUUUATT against Klc2,2.62 (active)
10,CCACAUGCCUGAGAGAUUCTT against Spp2,1.28 (inactive)
11,GGCUCAGAAGAAAAUGGAUTT against Kcnk4,0.166 (inactive)
12,GGUCAUUUGUUUUCAGGGATT against Tfdp2,3.07 (active)
13,GGGAAACUCGAGAUGUGCATT against Ankmy2,0.944 (inactive)
14,GGUGCUGAGCAUGGUGUUATT against Spag4,3.17 (active)
15,GUGGAAAAUUGAAGGGACGTT against Ndufb3,3.69 (active)
16,GGAGCUGCUAUGUACACAUTT against Bptf,0.364 (inactive)
17,GGAUCAUUUGAAAUUGCUGTT against Dmac2l,2.88 (active)
18,GGGUCAUCGGAACAGAACUTT against Sult3a1,-2.26 (active)
19,GGACUUACUUCCCAUUUCGTT against Gdpd3,0.297 (inactive)
20,GGUUACUCCUUUUUCAAUGTT against Elf5,-0.636 (inactive)
21,GCAAUGGAACCACCUCUGATT against Zic5,1.41 (inactive)
22,GGAAGAGGAGAGGAAGAAGTT against Dync1i1,1.91 (inactive)

row,Sequence,z-score
1,GGAUAUACAAGCACAAACUTT against Gjc3,0.432 (inactive)
2,GCCGUCAGACAAGGAGGAATT against Magi1,2.43 (active)
3,GGUUAAAUGUCGUUUAUACTT against Rasa3,0.308 (inactive)
4,CAUCGUGUGAAACUGGAGATT against Carmil3,0.608 (inactive)
5,GGGAUUAAUAUCAUACCGATT against Slc30a5,-1.33 (inactive)
6,GGAGAGAAGAAAAAGAAGGTT against Rrbp1,0.647 (inactive)
7,GCAGAUCAAUGACUAUAGATT against Arhgef11,0.858 (inactive)
8,GCUUACUACCAUUGGGAAUTT against Samt2,1.65 (inactive)
9,GGUCAUCAAGCAGUGCUAUTT against Ncstn,4.32 (active)
10,CCGGUUCACUGCUUGACCUTT against Wbp1,0.87 (inactive)
11,CCUUGUUAGAGCAUUACAATT against Rprd1a,1.34 (inactive)
12,GGAUGCAGAGAAGAAUCUGTT against Psmd6,-2.65 (active)
13,GGUAUAAGUUGGCAAGAUCTT against Cry2,0.849 (inactive)
14,GGACCUGUGUGUUCUUUGATT against Amhr2,-0.505 (inactive)
15,GGGACAAUUAGAAAGACAUTT against Mtif2,0.982 (inactive)
16,GGAAAAGUCCCGUAUGGAGTT against Gcc1,-3.14 (active)
17,GGAAGAUGUCUCCUAUGAGTT against Hebp1,-2.42 (active)
18,GGCAUUAUCGUGGUUGGCATT against Ntpcr,-1.97 (inactive)
19,UAGGAACGCACCCAUACAATT against Fam89b,0.555 (inactive)
20,CCUUGUCGAGCACAUGAGATT against Zfp69,0.0825 (inactive)
21,GGAAAGAAAUGAAUCAGUATT against Rnf216,0.882 (inactive)
22,GGACCUUUCUGAAGUCCAATT against Ahsp,-0.0978 (inactive)

row,Sequence,z-score
1,GGUGGAUGGAUCACUGAGUTT against B230325K18Rik,-0.347 (inactive)
2,GGACUUUGGUUUUUGUAAGTT against Vasn,-1.72 (inactive)
3,GGACAAUAGAUGUGUUUGATT against Ddb2,1.57 (inactive)
4,CGAACCAUAGCUAGCUCCATT against Klhdc8b,-0.869 (inactive)
5,GGUUUCUUAGAUUAGCUAGTT against Map3k12,0.445 (inactive)
6,GGAACUUCAGAGUAAACCUTT against H2-T23,0.096 (inactive)
7,GCCGGCCAGAAUAUACAUUTT against Fndc10,0.415 (inactive)
8,GGAAGACGUAUUUGUACACTT against Ybx1,-0.523 (inactive)
9,GGAAAAUAAGCAUAGUGAUTT against Spesp1,-0.35 (inactive)
10,GGGUUCUGCAUGUUGAUUCTT against Chm,-0.853 (inactive)
11,GCAACUUUAAUGACAGCGUTT against Moxd1,-0.211 (inactive)
12,GGUAUCAGAGCUGUGUUCUTT against Cpped1,-1.48 (inactive)
13,GGUAGCCAUAUCUAACAGCTT against Scd1,-2.02 (active)
14,GGCAUUAGAGCAGAGUCGUTT against Trmu,-1.29 (inactive)
15,GGUACUGUUGCGCUUUGCUTT against Ciao3,1.47 (inactive)
16,GGAUCAACAUGGUCUCCUCTT against Stambpl1,-1.63 (inactive)
17,GGAGCUGAACCUGAGCUAUTT against Tlr9,-0.341 (inactive)
18,GGCUAACCACAUUUGCUUCTT against Zic4,0.759 (inactive)
19,GGCAAUGGAGAGAGAGAUGTT against Patl1,-2.36 (active)
20,GGAUCCGAACAUCCUCAGGTT against Hr,-2.22 (active)
21,GGAAAAUGGAGCUGUGCUCTT against Prelid3a,0.298 (inactive)
22,GUUUCUGGGUGAGCGCGAUTT against Fzd2,2.29 (active)

row,Sequence,z-score
1,GGAAGUGAGAUGUCACUGATT against Ssc5d,0.841 (inactive)
2,GGGACAGAGCCGAAAGAGUTT against Mrpl33,-1.39 (inactive)
3,GGCUCUGGCUAAGUACUUGTT against Cenpb,-0.943 (inactive)
4,GGCUUUUCUAGUUCCUCAATT against Pdzd7,-2.01 (active)
5,GGCGAAUGGAAGAUAAUGCTT against Stxbp3,-0.233 (inactive)
6,GCCACACACCUUCUAUAAUTT against Ptprs,-0.62 (inactive)
7,GUACACCACAAUCCUCACCTT against Olfr677,-0.0852 (inactive)
8,GGCAAACCUGCUUUCAUGGTT against Smc5,0.282 (inactive)
9,GGCCAGGAGAUUCCUAUGATT against Shisa4,-0.304 (inactive)
10,GGGCUCUACAGUUUUUAAUTT against Atp5g3,1.31 (inactive)
11,CGACUUUGGAGAAUUUCAATT against Synrg,-0.573 (inactive)
12,CCCAUAACCAGAAUUAAAGTT against Wdr64,0.454 (inactive)
13,GGUAAAUGACAACUUUCUUTT against Slco6b1,2.92 (active)
14,GGUGGAGAAAAAUGCAACATT against Clnk,-0.429 (inactive)
15,GGGAGCUACGUUCAGAAGUTT against Gckr,1.63 (inactive)
16,GGUAUUAGUAUGUAUCUUCTT against Olfr135,0.305 (inactive)
17,GCAAACAUGUCAAGUCCGATT against Actl6b,1.07 (inactive)
18,GGAUCAUUCGGACAAAAGUTT against Pax5,-1.31 (inactive)
19,GGGCUAAAUUCAUGGGUUCTT against Timp1,0.681 (inactive)
20,GCAUGUUUGGAUUGCUAUUTT against Olfr653,0.999 (inactive)
21,GGAACCAUGAAAUAAAUGUTT against Acad8,0.684 (inactive)
22,GGCUAGGUAAUCACUGGGUTT against Fate1,0.987 (inactive)

row,Sequence,z-score
1,CGAGCUAUCCACUUAAUCATT against Irak3,-0.859 (inactive)
2,GCCAAAGUCUUGCUAUGUGTT against Uba7,-0.481 (inactive)
3,GGUGAAUGUGUGGAUUAUCTT against Itih2,-0.684 (inactive)
4,GGCAACAACAUACCUAAUATT against Rmdn1,-0.756 (inactive)
5,CGAAUUUUGGAGAUGUAUGTT against Ddias,0.376 (inactive)
6,CCAAAUUGCUGACUUAUUCTT against Ccna2,0.794 (inactive)
7,GGAGAAAGCCUUCCAAUUUTT against Kel,-0.273 (inactive)
8,CCUUUAAAGUAAGCAUGUGTT against Slc27a4,0.112 (inactive)
9,CCAAAACAUUAACCUGAAGTT against Pla2g6,-2.34 (active)
10,GGCAUCUUCAUCAAGGAUUTT against Sf3a1,-1.1 (inactive)
11,GGCUUUUUGUCUAACAAGUTT against Trappc13,0.23 (inactive)
12,GCGUGAACCUCCUUCUUGATT against Ramp3,-1.29 (inactive)
13,GCGAUUAAGUCUGAAUUGUTT against Cd93,0.425 (inactive)
14,GGAGAGUCUCCAGACUUUGTT against Med29,-0.521 (inactive)
15,GGCCUGACUUUUUGUCUUATT against Klhl15,1.09 (inactive)
16,GGGACACACCAUCAAAAGGTT against Kank4,-2.32 (active)
17,GCAUUAAAAACCCUUUUUGTT against B230354K17Rik,1.68 (inactive)
18,GGCAGUUCUUAAGUAAUCATT against Fem1al,0.924 (inactive)
19,GGUACUUUAUAGGAACAGUTT against Zbtb41,-0.973 (inactive)
20,GGACCAUUAAACUAAAUGGTT against Tpte,-0.592 (inactive)
